Records with an inconclusive call do not appear. Where a call stands in place of a potency, no number is given. Values without a mark were called inactive. The source made the active and inactive calls. The call rests on the fitted dose curve; in most records, active means well fitted curve in the direction sought with a large enough effect in the repeat runs; inconclusive means weak or mixed curves; inactive means no such curve, though single readings can be large; an effect the other way counts as inactive or inconclusive.
Each compound was assayed against Nuclear receptor subfamily 1 group I member 3 (Homo sapiens) (UniProt Q14994) (assay: qHTS assay to identify small molecule antagonists of the constitutive androstane receptor (CAR) signaling pathway (AID 1224838;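 further: HepG2 cells stably expressing hCAR with CYP2B6 luciferase reporter stimulated by CITCO; nearly all actives have a fitted effect of over 40% in size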)). Details: HepG2-CYP2B6-hCAR luciferase, CITCO-stimulated, 24 h; series mostly up to 92.4 µM.
Chain of Nuclear receptor subfamily 1 group I member 3 (Homo sapiens) (Q14994 whole entry, looked up): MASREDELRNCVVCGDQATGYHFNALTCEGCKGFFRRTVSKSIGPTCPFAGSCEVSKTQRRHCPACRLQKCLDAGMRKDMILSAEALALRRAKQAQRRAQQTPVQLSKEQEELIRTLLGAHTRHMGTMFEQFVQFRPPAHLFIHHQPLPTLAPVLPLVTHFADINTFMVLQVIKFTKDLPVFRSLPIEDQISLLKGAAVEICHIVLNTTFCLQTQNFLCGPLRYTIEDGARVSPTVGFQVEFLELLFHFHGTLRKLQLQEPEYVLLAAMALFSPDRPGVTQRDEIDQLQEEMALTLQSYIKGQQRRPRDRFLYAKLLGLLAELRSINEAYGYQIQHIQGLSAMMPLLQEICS
Outline: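 Human hepatoma HepG2 cells expressing hCAR and a CYP2B6 promoter (2.2 kb) luciferase construct; compound titration (15 points) with 50 nM CITCO final, 24 h at 37 C/5% CO2; luminescence via ONE-Glo after 30 min at room temperature.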
With `COC(=O)c1cc(Cl)ccc1[N+](=O)[O-]` the Potency was “inactive”.
With `O=C(Nc1ccc2c(c1)Cc1ccccc1-2)C(F)(F)F` the Potency was “inactive”.
`O=C(OCCCCCOC(=O)c1ccccc1)c1ccccc1` was tested, and the Potency was “inactive”.
`O=C1OC(=O)C2CC=CCC12` (configuration not stated) was tested, and the Potency was “inactive”.
With `O=C1C=CCCC1` the Potency was “inactive”.
`O=C(O)CNc1ccccc1` was tested, and the Potency was “inactive”.
`O=C(O)c1cccnc1Nc1cccc(C(F)(F)F)c1` was tested, and the Potency was “inactive”.
For `O=Cc1ccc([N+](=O)[O-])cc1`, the Potency was “inactive”.
`O=C(O)c1cccc(C(=O)O)c1C(=O)O` was tested, and the Potency was “inactive”.
For `O=C(Nc1ccccc1)c1cc([N+](=O)[O-])ccc1Cl`, the Potency was “inactive”.
With `C/C=C1\[C@H]2C=C(C)C[C@]1(N)c1ccc(=O)[nH]c1C2` the Potency was “inactive”.
With `FC(F)(Cl)C(F)(Cl)Cl` the Potency was “inactive”.
For `CC(CC(C#N)(c1ccccc1)C(C)C)N(C)C` (configuration not stated), the Potency was “inactive”.
With `CO[C@@H]1COCC[C@@H]1N[C@@H]1CC[C@@](C(=O)N2CCc3ncc(C(F)(F)F)cc3C2)(C(C)C)C1` the Potency was “inactive”.
In the case of `CC[C@H](NC(C)C)[C@H](O)c1ccc(O)c2[nH]c(=O)ccc12`, the Potency is reported as “inactive”.

What follows are compounds tested against Nuclear receptor subfamily 1 group I member 3 (Homo sapiens) (UniProt Q14994) (assay: qHTS assay to identify small molecule agonists of the constitutive androstane receptor (CAR) signaling pathway (AID 1224839; further: nearly all actives have a fitted effect of over 15% in size; further: potency means the concentration at half of the fitted maximal effect;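 on activation: HepG2 cells stably carrying human CAR and a CYP2B6 luciferase reporter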)). Details: HepG2 hCAR CYP2B6-luciferase, agonist mode, 24 h; series mostly up to 92.4 µM.
Outline: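 Stable hCAR/CYP2B6-2.2kb HepG2 line in DMEM with 10% FBS; compounds (15 concentrations) and 0.75 uM PK11195 final, 24 h at 37 C/5% CO2, then ONE-Glo luminescence after 30 min.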
`O=C1c2ccccc2C(=O)C1c1ccc2cc(S(=O)(=O)O)cc(S(=O)(=O)O)c2n1` was tested, and the Potency was 41.7 µM (active).
For `CCCCCCCCCCCCN1CCOCC1`, the Potency was “inactive”.
For `CC(=O)c1ccc(Cl)c(Cl)c1Cl`, the Potency was “inactive”.
With `CC(C(=O)O)c1ccc(/C=C2\CCCCC2=O)cc1` (configuration not stated) the Potency was 26.6 µM (active).
`COC=O` gave an activation of -2.43% [at 8.39 µM].
In the case of `Cc1c(N=C=O)cccc1N=C=O`, the Potency is reported as “inactive”.
With `CC(=O)c1cccnc1` the Potency was “inactive”.
In the case of `O=[N+]([O-])c1ccc(Cl)cc1Cl`, the Potency is reported as “inactive”.
`CCCCCCCCNC` was tested, and the Potency was “inactive”.
`C=C(C)C(=O)OCCCCCCCCCCOC(=O)C(=C)C` was tested, and the Potency was “inactive”.
For `Cc1cc(C)c(C)c(O)c1`, the Potency was “inactive”.
In the case of `CCC(=O)O[C@]1(C(=O)COC)[C@@H](C)C[C@H]2[C@@H]3CCC4=CC(=O)C=C[C@]4(C)C3(F)[C@@H](O)C[C@@]21C` (some centres not stated), the Potency is reported as “inactive”.
With `CCN(CC)CC(=O)OCC(=O)[C@@]1(O)CC[C@H]2[C@@H]3CCC4=CC(=O)CC[C@]4(C)[C@H]3[C@@H](O)C[C@@]21C` the Potency was “inactive”.
In the case of `C=CC(=O)OCCCCCCCCCC`, the Potency is reported as “inactive”.
In the case of `O=C(Cl)c1ccc(F)c(Cl)c1`, the Potency is reported as “inactive”.
In the case of `O=C(NC1CCN(CCc2c[nH]c3ccccc23)CC1)c1ccccc1`, the Potency is reported as “inactive”.
With `CCOc1ccccc1O` the Potency was “inactive”.
`CCN(CCCCOC(=O)c1ccc(OC)c(OC)c1)C(C)Cc1ccc(OC)cc1` (configuration not stated) was tested, and the Potency was “inactive”.
`CC1(C)CC(O)CC(C)(C)N1[O]` was tested, and the Potency was “inactive”.
For `Cc1nc2sccn2c(=O)c1CCN1CCC(=C(c2ccc(F)cc2)c2ccc(F)cc2)CC1`, the Potency was “inactive”.
In the case of `CC(=O)S[C@H](C(=O)N[C@H]1Cc2ccccc2[C@H]2CCC[C@@H](C(=O)O)N2C1=O)C(C)C`, the Potency is reported as “inactive”.
With `CCOC(OCC)OCC` the Potency was “inactive”.
In the case of `Cc1c(Cl)cccc1Nc1ccccc1C(=O)O`, the Potency is reported as “inactive”.
For `COC(=O)c1cc(Cl)ccc1[N+](=O)[O-]`, the Potency was “inactive”.
With `O=C(Nc1ccc2c(c1)Cc1ccccc1-2)C(F)(F)F` the Potency was 27.3 µM (active).
For `O=C(OCCCCCOC(=O)c1ccccc1)c1ccccc1`, the Potency was “inactive”.
In the case of `O=C1OC(=O)C2CC=CCC12` (configuration not stated), the Potency is reported as “inactive”.
In the case of `O=C1C=CCCC1`, the Potency is reported as “inactive”.
In the case of `O=C(O)CNc1ccccc1`, the Potency is reported as “inactive”.
In the case of `O=Cc1ccc([N+](=O)[O-])cc1`, the Potency is reported as 61.5 µM (active).
`O=C(O)c1cccc(C(=O)O)c1C(=O)O` was tested, and the Potency was “inactive”.
With `O=C(Nc1ccccc1)c1cc([N+](=O)[O-])ccc1Cl` the Potency was “inactive”.
For `C/C=C1\[C@H]2C=C(C)C[C@]1(N)c1ccc(=O)[nH]c1C2`, the Potency was “inactive”.
For `FC(F)(Cl)C(F)(Cl)Cl`, the Potency was “inactive”.
`CC(CC(C#N)(c1ccccc1)C(C)C)N(C)C` (configuration not stated) was tested, and the Potency was “inactive”.
In the case of `CO[C@@H]1COCC[C@@H]1N[C@@H]1CC[C@@](C(=O)N2CCc3ncc(C(F)(F)F)cc3C2)(C(C)C)C1`, the Potency is reported as “inactive”.
For `CC[C@H](NC(C)C)[C@H](O)c1ccc(O)c2[nH]c(=O)ccc12`, the Potency was “inactive”.

From PubChem BioAssay (Tox21)
